Assay outcomes from PubChem.
eIF4E-4G inh = eIF4E–eIF4G protein interaction inhibitors, primary screen, biochemical, uHTS, TR-FRET, eIF4GI fragment; Eukaryotic translation initiation factor 4E (Mus musculus) + Eukaryotic translation …; TR-FRET eIF4E-eIF4GI(517-606) binding, 2 h; inhibition, % at 21.7 µM; 220,000 compounds, 0.37% hits
NCF1 inh = p47phox/p22phox peptide binding inhibitors, primary screen, biochemical, uHTS, NADPH oxidase regulatory subunit; AID 1274, 2008; inhibition, % at 24.7 µM; 220,000 compounds, 0.53% hits; fluorescence polarization, 2 h; Neutrophil cytosol factor 1 (Homo sapiens), P14598
14-3-3 Bad PPI = inhibitors of 14-3-3 zeta/Bad binding, primary screen, biochemical, TR-FRET, bovine 14-3-3 zeta | 14-3-3 protein zeta/delta (Bos taurus), P63103 | TR-FRET 14-3-3zeta/Dy647-pBad peptide displacement, 1 h | inhibition, % at 21.7 µM | 220,000 compounds, 0.71% hits | AID 781, 2007;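 active = inhibition above about 70%, limit read from the data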
SUMO HTRF inh = inhibitors of in vitro SUMOylation cascade, primary screen, biochemical, HTRF, uHTS; inhibition, % at 35 µM; HTRF SUMOylation assay, SAE1/SAE2 + UBC9; SUMO-conjugating enzyme UBC9 (Homo sapiens), P63279; 290,000 compounds, 0.36% hits; in the data active = inhibition above about 50%, passing the limit was not always enough
Of the large screens only hits and unclear results are named; the others gave an inactive call; [ ] = remark or other dose. Rows were chosen to be rich in hits. Some 1.3% of all compounds tested hit in one or more screens of this group.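 The calls were made as follows, unless noted: active = inhibition above about 30% (limit read from the data); inactive = the rest.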

COc1ccc(OC)c(S(=O)(=O)Nc2cc(C)on2)c1	none (no result: eIF4E-4G inh, NCF1 inh, 14-3-3 Bad PPI)
O=C(Cn1cnc2ccccc2c1=O)Nc1nc2ccccc2s1	none
COc1ccccc1/C=C/C(=O)c1ccccc1	none
CC[n+]1c(C)n(-c2ccccc2)c2ccc(C(=O)OC)cc21	none
COc1cc2c(cc1OC)CN(C(=O)c1ccc(S(=O)(=O)N3CCCCC3)cc1)CC2	NCF1 inh 49
COc1ccc(C(CC(=O)N2CCCC2)c2c(OC)cc(OC)c3c(-c4ccccc4)cc(=O)oc23)cc1 (configuration not stated)	eIF4E-4G inh 33.8
FC(F)(F)c1ccc(N2CCOCC2)c(NC2=NCCCCC2)c1	14-3-3 Bad PPI 81.6
Cc1nnc(SCc2ccccc2)[nH]c1=O	none
COCCn1cc(C(=O)c2cc(Br)ccc2O)cc(C#N)c1=O	none
COc1ccc(N2CC(O)=C(c3nc(-c4ccc(F)cc4)cs3)C2=N)cc1OC	none
CC1(C)CC(=O)C2=C(C1)Oc1nc3ccccc3cc1C2C(C#N)C#N (configuration not stated)	none
COc1ccccc1/C=C/C(=O)c1c2c(c(C)[nH]c1=O)CCCC2	eIF4E-4G inh 66.5
CCN(CC)C1=NS(=O)(=O)c2cc([N+](=O)[O-])ccc21	NCF1 inh 56.4
O=C1CC(c2ccc(O)cc2)Oc2cc(O)cc(O)c21 (configuration not stated)	none
CN1CCN(CCCNC(=O)Cn2ncc3c4ccccc4n(C)c3c2=O)CC1	none
CCc1nc(C)cc2c1sc1ccccc12	none
Cc1cc2c(s1)c1cnn(CC(=O)NCCc3ccccc3)c(=O)c1n2C	NCF1 inh 30.5
Cc1cc(OCC(=O)Nc2ccc(F)c(F)c2)nc(C(C)C)n1	NCF1 inh 164.7
CCNc1ccc(C(=O)OCC(=O)NC(C)c2ccccc2)cc1[N+](=O)[O-] (configuration not stated)	eIF4E-4G inh 46.1
Nc1nonc1NN=C1CCCCC1	none
CC(C)CN=C(NS(=O)(=O)c1ccccc1)C(Cl)(Cl)Cl	none
CCC(c1nnnn1Cc1ccco1)N1CCN(C(=O)c2ccco2)CC1 (configuration not stated)	none
COc1ccc(NS(=O)(=O)c2ccc(O)c(NC(=O)c3cc4c(C)nn(-c5ccc(F)cc5)c4s3)c2)cc1	SUMO HTRF inh 82
O=C(O)c1ccc(/C=N/N2CCN(Cc3cccc4ccccc34)CC2)cc1	14-3-3 Bad PPI 94
O=C1C=C(O)c2cccc(O)c2C1=O	none
CCOC(=O)C1=C(c2ccccc2)NC(N)=NC1c1ccc(OCc2ccc(Cl)cc2)c(OC)c1 (configuration not stated)	eIF4E-4G inh 37.1, NCF1 inh 70.7, 14-3-3 Bad PPI 93.6
Cc1cc(C)c(S(=O)(=O)/N=C2/C=C(SCC(=O)O)C(=O)c3ccccc32)cc1C	14-3-3 Bad PPI 70.3
CC(NCC1COc2ccccc2O1)C1COc2ccccc2O1 (configuration not stated)	none (no result: eIF4E-4G inh, NCF1 inh, 14-3-3 Bad PPI)
CC(=O)N(C1=C(N2CCOCC2)C(=O)c2ccccc2C1=O)c1ccc(C(=O)O)cc1	eIF4E-4G inh 35.8
CCC(C(=O)NC(C)CCc1ccco1)n1nc(C)n2c(cc3occc32)c1=O (configuration not stated)	eIF4E-4G inh 49.8
O=C(OCCN1C(=O)c2ccccc2C1=O)c1cccc(OC(F)F)c1	none
COc1ccc2[nH]c3c4c(ccc3c2c1)C(=O)C=CC4=O	NCF1 inh 30.5
CCCCS(=O)(=O)Nc1ccc(N2CCOCC2)c(S(=O)(=O)N2CCOCC2)c1	none (no result: eIF4E-4G inh, NCF1 inh, 14-3-3 Bad PPI)
CCCCSc1nnc(CCC)n1N	none
N#C/C(=N\Nc1ccc(Cl)cc1)C(=O)c1ccccc1	eIF4E-4G inh 61.9[fluorescence artefact?]
CCOc1ccc(C2C(C(=O)Nc3ccc(F)cc3)=C(C)Nc3nc(CCCO)nn32)cc1 (configuration not stated)	14-3-3 Bad PPI 77.1
COc1ccccc1-c1c(C#N)c(N)nc2c1CCc1ccccc1-2	SUMO HTRF inh 98.1
O=C(NNS(=O)(=O)c1ccccc1[N+](=O)[O-])c1ccc(O)cc1	NCF1 inh 41.8
COc1nc(N=C(N)N)nc2ccc(C)cc12	none
O=C(CSc1nc2ccc(Nc3nc(N4CCOCC4)nc(N4CCOCC4)n3)cc2s1)Nc1ccccc1Cl	none (no result: eIF4E-4G inh, NCF1 inh, 14-3-3 Bad PPI)
